In all, about 5,500 compounds went through this assay and about 2,000 (36%) were called active. Roughly 18% stayed inconclusive and do not appear here. Cut-off read from the data, not from the text of the source: active = normalized growth mostly below about 0.91 (no sharp cut-off); inconclusive = no clear call, values can overlap the other calls; inactive = mostly above about 0.92. The list shows a part of the results.
Test: chemical genetic growth profiling, strain panel (AID 1159580);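 note: tested at 20 µM; growth read once vehicle control cultures reached saturation at 30 °C; 1 = growth at the plate median or of vehicle wells; lower values mean less growth of the strain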
Details: growth OD

Measured: normalized growth

O=C(O)c1cc(=O)c2cc(Cl)ccc2[nH]1
inactive: S. cerevisiae deletion strains, locus YAL013W, strain DEP1, stronger effect = lower value 0.985 | S. cerevisiae deletion strains, locus YBR021W, strain FUR4, stronger effect = lower value 1.03 | S. cerevisiae deletion strains, locus YBR229C, strain ROT2, stronger effect = lower value 1.01 | S. cerevisiae deletion strains, locus YCL029C, strain bik1, stronger effect = lower value 1.01 | S. cerevisiae deletion strains, locus YDL035C, strain GPR1, stronger effect = lower value 1 | S. cerevisiae deletion strains, locus YDL074C, strain BRE1, stronger effect = lower value 0.972 | S. cerevisiae deletion strains, locus YDL101C, strain DUN1, stronger effect = lower value 1 | S. cerevisiae deletion strains, locus YDL134C, strain PPH21, stronger effect = lower value 1 | S. cerevisiae deletion strains, locus YDL185W, strain tfp1, stronger effect = lower value 1 | S. cerevisiae deletion strains, locus YDL192W, strain arf1, stronger effect = lower value 1.01 | S. cerevisiae deletion strains, locus YDR101C, strain arx1, stronger effect = lower value 1.01 | S. cerevisiae deletion strains, locus YDR150W, strain NUM1, stronger effect = lower value 1.01 | S. cerevisiae deletion strains, locus YDR162C, strain NBP2, stronger effect = lower value 0.988 | S. cerevisiae deletion strains, locus YDR318W, strain mcm21, stronger effect = lower value 1.03 | S. cerevisiae deletion strains, locus YDR388W, stronger effect = lower value 1.01 | S. cerevisiae deletion strains, locus YDR502C, strain sam2, stronger effect = lower value 1 | S. cerevisiae deletion strains, locus YEL061C, strain CIN8, stronger effect = lower value 1 | S. cerevisiae deletion strains, locus YER110C, stronger effect = lower value 1 | S. cerevisiae deletion strains, locus YER155C, strain BEM2, stronger effect = lower value 0.995 | S. cerevisiae deletion strains, locus YER167W, strain BCK2, stronger effect = lower value 1.02 | S. cerevisiae deletion strains, locus YGL078C, strain dbp3, stronger effect = lower value 1 | S. cerevisiae deletion strains, locus YGL086W, strain mad1, stronger effect = lower value 1.01 | S. cerevisiae deletion strains, locus YGL248W, strain PDE1, stronger effect = lower value 1.02 | S. cerevisiae deletion strains, locus YGR078C, strain PAC10, stronger effect = lower value 0.995 | S. cerevisiae deletion strains, locus YGR135W, strain pre9, stronger effect = lower value 0.994 | S. cerevisiae deletion strains, locus YGR229C, strain SMI1, stronger effect = lower value 0.972 | S. cerevisiae deletion strains, locus YGR252W, strain gcn5, stronger effect = lower value 1.04 | S. cerevisiae deletion strains, locus YHR030C, strain SLT2, stronger effect = lower value 1 | S. cerevisiae deletion strains, locus YHR079C, strain IRE1 (second series), stronger effect = lower value 1.02 | S. cerevisiae deletion strains, locus YHR094C, strain hxt1, stronger effect = lower value 1.01 | S. cerevisiae deletion strains, locus YHR129C, strain ARP1, stronger effect = lower value 1.02 | S. cerevisiae deletion strains, locus YHR200W, strain rpn10, stronger effect = lower value 1.01 | S. cerevisiae deletion strains, locus YIL066C, strain RNR3, stronger effect = lower value 0.997 | S. cerevisiae deletion strains, locus YIL073C, strain SPO22, stronger effect = lower value 1.08 | S. cerevisiae deletion strains, locus YIL125W, strain kgd1, stronger effect = lower value 1.01 | S. cerevisiae deletion strains, locus YIR030C, strain dcg1, stronger effect = lower value 1.01 | S. cerevisiae deletion strains, locus YJL095W, strain BCK1, stronger effect = lower value 0.994 | S. cerevisiae deletion strains, locus YJL134W, strain LCB3, stronger effect = lower value 1.01 | S. cerevisiae deletion strains, locus YJL168C, strain set2, stronger effect = lower value 1 | S. cerevisiae deletion strains, locus YJL187C, strain SWE1 (second series), stronger effect = lower value 1.01 | S. cerevisiae deletion strains, locus YJR043C, strain POL32, stronger effect = lower value 1.01 | S. cerevisiae deletion strains, locus YJR075W, strain HOC1, stronger effect = lower value 0.983 | S. cerevisiae deletion strains, locus YKL009W, strain mrt4, stronger effect = lower value 1.03 | S. cerevisiae deletion strains, locus YKL068W, stronger effect = lower value 0.996 | S. cerevisiae deletion strains, locus YKL085W, strain MDH1 (second series), stronger effect = lower value 1.02 | S. cerevisiae deletion strains, locus YKL085W, strain MDH1, stronger effect = lower value 1.02 | S. cerevisiae deletion strains, locus YKL190W, strain CNB1, stronger effect = lower value 1 | S. cerevisiae deletion strains, locus YKR001C, strain vps1, stronger effect = lower value 1.01 | S. cerevisiae deletion strains, locus YLR039C, strain RIC1, stronger effect = lower value 1.02 | S. cerevisiae deletion strains, locus YLR058C, strain SHM2, stronger effect = lower value 1.01 | S. cerevisiae deletion strains, locus YLR102C, strain apc9, stronger effect = lower value 1.01 | S. cerevisiae deletion strains, locus YLR262C, strain YPT6, stronger effect = lower value 1.01 | S. cerevisiae deletion strains, locus YLR268W, strain sec22, stronger effect = lower value 1.01 | S. cerevisiae deletion strains, locus YLR330W, strain CHS5, stronger effect = lower value 1 | S. cerevisiae deletion strains, locus YLR342W, strain FKS1 (second series), stronger effect = lower value 1.08 | S. cerevisiae deletion strains, locus YLR371W, strain rom2, stronger effect = lower value 1.02 | S. cerevisiae deletion strains, locus YLR418C, strain cdc73, stronger effect = lower value 0.984 | S. cerevisiae deletion strains, locus YML016C, strain PPZ1, stronger effect = lower value 1 | S. cerevisiae deletion strains, locus YML032C, strain rad52, stronger effect = lower value 1.02 | S. cerevisiae deletion strains, locus YML124C, strain tub3, stronger effect = lower value 1 | S. cerevisiae deletion strains, locus YMR078C, strain ctf18, stronger effect = lower value 1.02 | S. cerevisiae deletion strains, locus YMR223W, strain ubp8, stronger effect = lower value 1.03 | S. cerevisiae deletion strains, locus YMR263W, strain SAP30, stronger effect = lower value 1 | S. cerevisiae deletion strains, locus YMR307W, strain GAS1, stronger effect = lower value 1.03 | S. cerevisiae deletion strains, locus YNL067W, strain RPL9B, stronger effect = lower value 0.994 | S. cerevisiae deletion strains, locus YNL128W, strain TEP1, stronger effect = lower value 0.951 | S. cerevisiae deletion strains, locus YNL153C, strain GIM3, stronger effect = lower value 0.999 | S. cerevisiae deletion strains, locus YNL233W, strain BNI4, stronger effect = lower value 1.01 | S. cerevisiae deletion strains, locus YNL250W, strain rad50, stronger effect = lower value 1.01 | S. cerevisiae deletion strains, locus YNL271C, strain bni1, stronger effect = lower value 1 | S. cerevisiae deletion strains, locus YNL298W, strain CLA4, stronger effect = lower value 1.01 | S. cerevisiae deletion strains, locus YNL307C, strain MCK1, stronger effect = lower value 1.03 | S. cerevisiae deletion strains, locus YNL322C, strain KRE1, stronger effect = lower value 0.998 | S. cerevisiae deletion strains, locus YNR052C, strain pop2, stronger effect = lower value 1.01 | S. cerevisiae deletion strains, locus YOL006C, strain TOP1, stronger effect = lower value 1.03 | S. cerevisiae deletion strains, locus YOL012C, strain htz1 1.31 | S. cerevisiae deletion strains, locus YOL147C, strain pex11, stronger effect = lower value 1.01 | S. cerevisiae deletion strains, locus YOR061W, strain CKA2, stronger effect = lower value 1 | S. cerevisiae deletion strains, locus YOR069W, strain VPS5, stronger effect = lower value 1.01 | S. cerevisiae deletion strains, locus YOR136W, strain idh2, stronger effect = lower value 1.01 | S. cerevisiae deletion strains, locus YOR144C, strain elg1, stronger effect = lower value 1 | S. cerevisiae deletion strains, locus YOR184W, strain ser1, stronger effect = lower value 1.06 | S. cerevisiae deletion strains, locus YOR316C, strain cot1, stronger effect = lower value 1.01 | S. cerevisiae deletion strains, locus YPL055C, strain LGE1, stronger effect = lower value 0.967 | S. cerevisiae deletion strains, locus YPL241C, strain CIN2, stronger effect = lower value 1 | S. cerevisiae deletion strains, locus YPR119W, strain clb2, stronger effect = lower value 1 | S. cerevisiae deletion strains, locus YPR141C, strain kar3, stronger effect = lower value 1.01 | S. cerevisiae deletion strains, locus YPR163C, strain tif3, stronger effect = lower value 1.01 | S. cerevisiae deletion strains, locus YPR167C, strain met16, stronger effect = lower value 1 | S. cerevisiae deletion strains, strain wtn01, stronger effect = lower value 1.01 | S. cerevisiae strains, strain wild type, stronger effect = lower value 0.988

Reference: PubChem BioAssay AID1159580 (chemical genetic matrix, 2015)
